Measurements taken from PubChem BioAssay (NCI).
This is part of a sample that, as a whole, favours compounds with a hit. Of some 83,000 tested, about 20% had one in any assay.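 Testing used 96-well plates and a 48-hour single-concentration exposure. Example: -40 means 40% of the starting cells died.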 Active and inactive are the calls of the source.

These molecules were tested on HT29 colon (assay: NCI-60 one-dose screen, 48 h (100 = growth as untreated, 0 = no growth, -100 = all killed)). Conditions: 10 µM unless noted.
Protocol: Growth inhibition of the HT29 human tumor cell line is measured as a screen for anti-cancer activity. Cells are grown in 96 well plates and exposed to the test compound for 48 hours. Compounds are tested at a single concentration, which is 10^-5 M for most compounds. The reported endpoint is percent growth (GI% or GIPRCNT), where numbers from 0 - 100% represent growth inhibition, and numbers from -100% - 0 represent cell death. For example, a value of 40 represents 60% growth inhibition. A value of 0 means no net growth occurred over the course of the experiment. A value of -40 indicates 40% of cells at the beginning of the experiment died by the end of the experiment. A value of -100 means all cells are dead at the end of the experiment.
NCI-60 Human Tumor Cell Lines Screen was performed using the standard one-dose NCI protocol, which is described in more detail at https://dtp.cancer.gov/discovery_development/nci-60/default.htm.
Compounds with GIPRCNT values below 10 were considered active. Activity score was based on GIPRCNT using the following formula: […]
Score is 0 for GIPRCNT values of 100 or above, 50 for GIPRCNT values of 0, and 100 for GIPRCNT values of -100.
`Cc1cc(-c2ccc(Cl)cc2)n(Cc2nnc(SCC(=O)Nc3ccc(S(N)(=O)=O)cc3)n2C2CCCCC2)n1` was tested, and the growth was 108% (inactive).
In the case of `O=C(Nc1ccc(N=Cc2c(O)[nH]c3ccccc23)cc1)Nc1nccs1`, the growth is reported as 17.9% (inactive).
In the case of `CCOC(=O)C(=O)/C(=C\c1ccc(Cl)cc1)C(=O)N1C(=S)NC(=O)C1CC(C)C` (stereo not given), the growth is reported as 108% (inactive).
For `O=c1[nH]c2ccccc2cc1CSc1ccccc1Nc1nccc(-c2ccc(Cl)cc2)n1`, the growth was 109% (inactive).
For `CC1(C)CC[C@]2(C(=O)N3CCOCC3)CC[C@]3(C)C(=CC[C@@H]4[C@@]5(C)C/C(=C/c6ccccn6)C(=O)C(C)(C)[C@@H]5CC[C@]43C)[C@@H]2C1`, the growth was 56.3% (inactive).
In the case of `O=C(NNc1nc2cc(F)c(F)cc2n2cccc12)c1cnccn1`, the growth is reported as 36.8% (inactive).
In the case of `COc1cccc2cc(-c3cc4ccccc4[nH]3)/c(=N\NC(=O)c3ccc(Cl)cc3)oc12`, the growth is reported as 67% (inactive).
For `Nc1ncc(-c2ccc3ncnc(N4CCc5cc(F)c(F)cc54)c3c2)cn1`, the growth was 33.1% (inactive).
With `CN1CCN(Cc2ccc(NC(=O)c3cncc(C#Cc4cnc5ccc(N6CCN(C)CC6)nn45)c3)cc2C(F)(F)F)CC1` the growth was -41.6% (active).
`NC(N)=Nc1ccc(Oc2cccc(Nc3ccc(Br)c(C(F)(F)F)c3)c2)cn1` was tested, and the growth was -48.5% (active).
For `Cc1ccc(C2=Nn3c(nnc3-c3ccccc3)SC2)cc1`, the growth was 4.8% (active).
`CNC(=O)c1cc(-n2ccc3cc(NC(=O)Nc4ccc(N5CCOCC5)c(C(F)(F)F)c4)ccc32)ccn1` was tested, and the growth was 19.6% (inactive).
With `COc1cc(-c2nn(C(C)(C)C)cc2-c2ccnc(NCCCNS(=O)(=O)c3cccc(F)c3)n2)ccc1Cl` the growth was 65.1% (inactive).
`NS(=O)(=O)c1ccc(Nc2nc(SCC(=O)c3ccc(Cl)cc3)nc3c2CCCC3)cc1` was tested, and the growth was 8.57% (active).
In the case of `CNC1CCc2c(sc(NC(=O)c3ccc(C(C)(C)C)cc3)c2C(N)=O)C1` (stereo not given), the growth is reported as -0.193% (active).
In the case of `O=C1[C@H]2Cc3c([nH]c4ccccc34)[C@@H](c3c(Cl)cccc3Cl)N2C(=O)CN1C1CCN(CC2CCCCC2)CC1`, the growth is reported as 20.5% (inactive).
With `CS(=O)(=O)Nc1cc(-c2ccc3ncc(C#N)c(NCc4ccccc4)c3c2)cnc1Cl` the growth was 6.89% (active).
With `O=S(=O)(NCCNc1nccc(-n2cnc3ccccc32)n1)c1ccc(Cl)cc1` the growth was 103% (inactive).
`COc1ccc(NC2=C(Cl)C(=O)c3nc(C)ccc3C2=O)cc1OC` was tested, and the growth was 110% (inactive).
With `CC(C)(C)c1ccc(C(=O)Nc2nc3ccc(O)cc3s2)cc1` the growth was 2.02% (active).
In the case of `O=C(CN1CCN(c2cc(=O)[nH]c3ccc(F)cc23)CC1)Nc1ccc(Cl)cc1`, the growth is reported as 100% (inactive).
For `Cc1ccc(NC(=O)c2ccc(CN3CCOCC3)c(C(F)(F)F)c2)cc1Oc1ccc(-c2[nH]nc3ncnc(N)c23)cc1`, the growth was 37% (inactive).
With `O=S(=O)(NCCCNc1nccc(-c2[nH]c(-c3ccccc3)nc2-c2ccc(Cl)c(O)c2)n1)c1ccc(Br)cc1` the growth was 39.7% (inactive).
In the case of `CN1CCN(Cc2ccc(NC(=O)c3cncc(C#Cc4cnc5ccc(NCCCO)nn45)c3)cc2C(F)(F)F)CC1`, the growth is reported as -2.42% (active).
In the case of `O=C(CCn1c[n+](CC(=O)c2ccc(F)cc2)c2ccccc21)Nc1cccc2cccnc12`, the growth is reported as 58.6% (inactive).
In the case of `C=CC(=O)N1CC=C(c2cc3c(N[C@H](C)c4ccccc4)ncnc3[nH]2)CC1`, the growth is reported as 54% (inactive).
For `O=C(NNc1nc2cc(F)c(F)cc2n2c(CN3CC4CNCC4C3)ccc12)c1ncccn1` (stereo not given), the growth was 23.5% (inactive).
`CCCn1cnc2c(c1=N)C(c1ccc(F)cc1)c1sc3c(CC)cccc3c1O2` (stereo not given) was tested, and the growth was 9.3% (active).
`Nc1cc(-c2c[nH]c3ccc(Br)cc23)nc2cc(-c3c[nH]c4ccc(Br)cc34)nn12` was tested, and the growth was -33.8% (active).
For `COc1cc(OC)c(S(N)(=O)=O)cc1C(=O)/C=C/c1ccc(Cl)cc1`, the growth was 6.08% (active).
For `COc1cccc2c1CN(C(=O)c1ccc(O)c(C(=O)N3Cc4ccc(OCCC[P+](c5ccccc5)(c5ccccc5)c5ccccc5)cc4C3)c1)C2`, the growth was 100% (inactive).
With `Nc1cc(F)ccc1NC(=O)c1ccc(NC(=O)C/C=C/c2cccnc2)cc1` the growth was 24.5% (inactive).
`C=CCn1c(SCC(=O)Nc2ccc(C(=O)/C=C/c3ccc(Cl)cc3)cc2)nnc1-c1c[nH]c2ccccc12` was tested, and the growth was 88.7% (inactive).
`C=CCn1c(-c2nc3ccc(C(=C(C#N)C#N)c4ccccc4)cc3[nH]2)cc2cc(Br)ccc21` was tested, and the growth was 64.4% (inactive).
For `CCCCCc1ccc(S(=O)(=O)Nc2cccc(-c3csc(NC(=O)CCCCCN4CCN(CCO)CC4)n3)c2)cc1`, the growth was 11.4% (inactive).
With `COc1ccc2[nH]cc(-c3csc4nc(-c5ccccc5)cn34)c2c1` the growth was -8.92% (active).
With `O=C1CCCc2nc(Nc3ccc(S(=O)(=O)Nc4ccc([N+](=O)[O-])cc4)cc3)ncc21` the growth was 118% (inactive).
For `O=C(Cn1c(-c2ccccc2)nc2cc(Cl)c(Cl)cc21)N=Nc1c(O)[nH]c2ccc(Cl)cc12`, the growth was 51.4% (inactive).
`O=S(=O)(NCCCNc1nccc(-c2[nH]c(-c3ccccc3)nc2-c2ccc(Cl)c(O)c2)n1)c1cccc(F)c1` was tested, and the growth was 61.7% (inactive).
With `O=C(CSc1nc2ccccc2c(=O)n1-c1ccc(Cl)cc1)N/N=C/c1ccc(N2CCCCC2)cc1` the growth was 60.9% (inactive).
